Data published in PubChem BioAssay (NCATS).
Results filed as inconclusive are left out. Active and inactive are the calls of the source. The call rests on the fitted dose curve.

Columns and labels:
[1] = Primary qHTS for inhibitors of SARS-S pseudo-typed particle cell entry (AID 1479145); details: SARS-S pseudotyped particle cell entry, luciferase reporter; series mostly up to 57.1 µM; further: nearly all actives have a fitted effect of over 45% in size
[2] = Primary qHTS for Huh7 cytotoxicity: counterscreen for inhibitors of MERS-S pseudotyped particle cell entry (AID 1479147); details: cell viability read-out; series mostly up to 57.1 µM
[3] = Primary qHTS for inhibitors of MERS-S pseudo-typed particle cell entry (AID 1479149); details: MERS-S pseudotyped particle entry, luciferase; series mostly up to 57.1 µM; further: nearly all actives have a fitted effect of over 60% in size
[4] = Primary qHTS for Vero E6 cytotoxicity: counterscreen for inhibitors of SARS-S pseudo-typed particle cell entry (AID 1479150); details: cell viability; series mostly up to 57.1 µM

Measured: Potency

CCOC(=O)/C=C(C)/C=C/C=C(C)/C=C/c1c(C)cc(OC)c(C)c1C
inactive: all assays above

CCCc1nn(C)c2c(=O)[nH]c(-c3cc(S(=O)(=O)N4CCN(C)CC4)ccc3OCC)nc12
inactive: all assays above

COc1ccc(C2C(=O)c3ccccc3C2=O)cc1
inactive: all assays above

C/C(=N\O)[C@@H](C)NCC(C)(C)CN[C@H](C)/C(C)=N/O
inactive: all assays above

NS(=O)(=O)c1cc(-c2nn[nH]n2)c(NCc2cccs2)cc1Cl
inactive: all assays above

CCOC(=O)[C@H](CCc1ccccc1)N[C@H]1CCCN2CCC[C@@H](C(=O)O)N2C1=O
inactive: all assays above

C[C@]12CCC(=O)C=C1CC[C@H]1[C@@H]3CC[C@](O)(C(=O)CO)[C@@]3(C)C[C@H](O)[C@@]12F
inactive: all assays above

CC(O)(P(=O)(O)O)P(=O)(O)O
inactive: all assays above

NC(=O)NC1N=C([O][Al])NC1=O (stereo not given)
inactive: all assays above

O=C(O)c1ccccc1S
inactive: all assays above

CC1(C)O[C@@H]2C[C@H]3[C@@H]4C[C@H](F)C5=CC(=O)C=C[C@]5(C)[C@@]4(F)[C@@H](O)C[C@]3(C)[C@]2(C(=O)CO)O1
inactive: all assays above

C#CCN[C@@H]1CCc2ccccc21
inactive: all assays above

CC(=O)OCC(=O)[C@@]1(O)CC[C@H]2[C@@H]3CCC4=CC(=O)CC[C@]4(C)[C@H]3C(=O)C[C@@]21C
inactive: all assays above

CCCCCCCCCCCCCCCCCCO
inactive: all assays above

Nc1ccc(C(=O)O)cc1
inactive: all assays above

CC(=O)NC[C@H]1CN(c2ccc(N3CCOCC3)c(F)c2)C(=O)O1
inactive: all assays above

CCCc1nc(C(C)(C)O)c(C(=O)OCc2oc(=O)oc2C)n1Cc1ccc(-c2ccccc2-c2nn[nH]n2)cc1
inactive: all assays above

COc1cc2c3cc1Oc1cc(ccc1O)C[C@@H]1c4c(cc(OC)c(O)c4Oc4ccc(cc4)C[C@@H]3N(C)CC2)CC[N+]1(C)C
inactive: all assays above

Cc1nnc(NS(=O)(=O)c2ccc(N)cc2)s1
inactive: all assays above

NC(=O)NC(=O)Cc1ccccc1
inactive: all assays above

O=S(=O)(O)CCS
inactive: all assays above

O=C(O)/C=C(\CC(=O)O)C(=O)O
inactive: all assays above

COc1ccnc(CS(=O)c2nc3ccc(OC(F)F)cc3[nH]2)c1OC (stereo not given)
inactive: all assays above

Cc1c(C(C)C)c(=O)n(-c2ccccc2)n1C
inactive: all assays above

Cc1ccc(Cl)c(Nc2ccccc2C(=O)O)c1Cl
inactive: all assays above

CC(=O)NCc1c(I)c(NC(C)=O)c(I)c(C(=O)O)c1I
inactive: all assays above

O=C(O)CSCC(=O)NC1CCSC1=O (stereo not given)
inactive: all assays above

CCn1nc(C(=O)O)c(=O)c2cc3c(cc21)OCO3
inactive: all assays above

O=c1cc(O)c(Cl)c[nH]1
inactive: all assays above

CC(C)NCC(O)c1ccc(NS(C)(=O)=O)cc1 (stereo not given)
inactive: all assays above

COC(=O)C1=C(C)NC(C)=C(C(=O)OCCc2ccc(N3CCN(C(c4ccccc4)c4ccccc4)CC3)cc2)C1c1cccc([N+](=O)[O-])c1 (stereo not given)
inactive: all assays above

Cc1ccccc1OCC(O)CO (stereo not given)
inactive: all assays above

C[C@@H](CN1CC(=O)NC(=O)C1)N1CC(=O)NC(=O)C1
inactive: all assays above

CCCCOC(=O)c1ccc(N)cc1
inactive: all assays above

N[C@@H](CCC(=O)N[C@@H](CS)C(=O)NCC(=O)O)C(=O)O
inactive: all assays above
